The record followed here is PubChem BioAssay AID1789 (The Scripps Research Institute Molecular Screening Center, 2009).

The campaign covered roughly 290,000 compounds. About 2,700 (0.93%) were called active.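 Rule for the calls: active = inhibition above the screen-wide mean plus 3 SD, computed separately per campaign (cut at about 16% in these data); inactive = the rest.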 The full list was thinned out, with actives kept by preference.

For the assay, the system named is Heat shock protein HSP 90 (rabbit reticulocyte lysate; luciferase refolding). Kind of assay: inhibitors of HSP90 chaperone activity – cell lysate, luminescence, primary screen (AID 1789).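 Note: 0% = DMSO wells and 100% = 60 µM geldanamycin wells; inhibitors lower the luminescence because luciferase stays unfolded.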 The note with it: 3 h, at 5.6 µM, stronger effect = higher value.
For orientation: inhibition means the change of the read-out against control, counted positive when it falls. With `O=C(/C=C/c1cccc([N+](=O)[O-])c1)N1CCN(Cc2ccccc2)CC1`, the inhibition was -2.98% (inactive).
For `Cc1nn(Cc2ccccc2)c(Cl)c1C(=O)OC1CCOC1=O` (stereo not drawn), the inhibition is -0.01% (inactive).
With `COC(=O)c1cccnc1NC(=S)NC(C)C`, the inhibition was -2.4% (inactive).
Take `NS(=O)(=O)c1cccc(NC(=O)CSc2nc3ccccc3n2-c2ccccc2)c1`: the inhibition was 2.1% (inactive).
To `CCc1ccc(NC(=O)CCNS(=O)(=O)c2cccs2)cc1` belongs -2.78% (inactive); to `COc1cc(/C=N/NC(=O)c2cc(C)n(-c3ccc(F)cc3)c2C)cc(OC)c1O`, 6.31% (inactive); to `CN(C)c1ccc(-n2cccc2/C=N/n2cnnc2)cc1`, 54.3% (active).
Consider `Cc1ccc(C(=O)O/N=C(\N)c2ccccn2)cc1Cl`, for which the inhibition is 42.5% (active).
For `Cc1cc(C(=O)CCl)c(C)n1CC1COc2ccccc2O1` (stereo not drawn), the inhibition is 4.06% (inactive).
Under `Cc1ccc(/C=N/NC(=S)NC2CCCCC2)o1` stands -0.34% (inactive); under `Cc1nc2ccc(C(=O)N/N=C/c3ccc(O)cc3)cc2[nH]1`, 1.87% (inactive); under `COc1cccc2c(C)c(C(=O)O)[nH]c12`, 30.8% (active).
In the case of `O=Cc1c(Nc2ccccc2Cl)nc2ccccn2c1=O`, the inhibition is 0.05% (inactive).
As to `Cc1ccc(S(=O)(=O)NCC(=O)N2CCOCCOCCOCCOCC2)cc1`, the inhibition is -3.1% (inactive).
On to `O=C(NCc1cccnc1)c1ccccc1NC(=O)c1c(F)cccc1F`, for which the inhibition is -0.75% (inactive).
On to `O=C(CN1CCN(C(=O)C2CCCO2)CC1)Nc1c(Cl)cccc1Cl` (stereo not drawn), for which the inhibition was -1.9% (inactive).
Turning to `Oc1ccc(N=Nc2nccs2)c(O)c1`, the inhibition is 0.13% (inactive).
Turning to `CN(CC1CCCN(CCc2cccc(C(F)(F)F)c2)C1)C(=O)c1ccc2nc[nH]c2c1` (stereo not drawn), the inhibition was -5.74% (inactive).
In the case of `Cc1nc2cc3c(cc2s1)OCO3`, the inhibition was 5.26% (inactive).
Under `CCN(C(=O)COc1ccc(C(=O)c2ccccc2)cc1)c1ccccc1` stands 2.9% (inactive).
On to `Cc1nc(COc2cc3oc(=O)cc(C)c3cc2Cl)cs1`, for which the inhibition is 1.76% (inactive).
Regarding `O=S(=O)(Nc1ccccc1Cl)c1cccc2nsnc12`, the inhibition is -0.91% (inactive).
To `CCCCCc1ccc(-c2ccc(OCC)cc2)nc1` belongs 0.91% (inactive); to `COc1ccc(/C(C)=N\NC(=O)c2ccc(-c3ccccc3)cc2)c(F)c1`, -2.33% (inactive); to `COc1ccc(C(=O)Nc2ccccc2C(=O)N/N=C/c2ccccc2OC)cc1`, 50.3% (active).
Under `CC(CC(=O)Nc1ccc(F)cc1F)S(=O)(=O)c1ccc2c(c1)NC(=O)CO2` (stereo not drawn) stands -2.21% (inactive); under `CCSc1nnc(SCC(=O)NNC(=O)c2ccccc2F)s1`, -3.94% (inactive); under `Cc1ccc2nc(/C(C#N)=C\c3ccc(OC(=O)c4cccs4)cc3)[nH]c2c1`, 30.5% (active).
As to `Cc1ccc2c(cnn2C(=O)CCC(=O)NC2CCCC2)c1`, the inhibition is -3.9% (inactive).
Under `Cc1ccc(NC(=O)C(CC(=O)O)C2CCCO2)c(C)c1` (stereo not drawn) stands -2.07% (inactive).
To `CC(C)Cn1cnc2c1c(=O)n(CC(=O)NN)c(=O)n2Cc1ccccc1` belongs -0.47% (inactive).
To `NC(=O)Cc1ccc2sc(-c3ccccc3)nc2c1` belongs 16.4% (active); to `Cc1cccc(N(C)C(=O)CN2C(=O)COc3ccc(S(=O)(=O)N4CCCCCC4)cc32)c1`, 2.46% (inactive); to `Oc1c(Cl)cc(Cl)cc1/C=N/c1ncn[nH]1`, -0.17% (inactive).
Turning to `OC(c1nc2ccccc2[nH]1)C(O)C(O)C(O)c1nc2ccccc2[nH]1` (stereo not drawn), the inhibition was -0.14% (inactive).
To `CC(=O)Nc1nc(C)c(-c2csc(Nc3ccc(S(N)(=O)=O)cc3)n2)s1` belongs -0.54% (inactive); to `Cc1cccc(-c2c(NC(=O)c3ccco3)oc3ccc(Cl)cc3c2=O)c1`, 3.25% (inactive).
On to `CCc1nc(SCC(=O)Nc2ccccc2OC)n[nH]1`, for which the inhibition was 37.9% (active).
To `C=CCOc1c(Br)cc(/C=N\n2nnnc2N)cc1OC` belongs 6.06% (inactive); to `COc1ccc(OCCCC(=O)NCCc2ccccc2)cc1`, -4.96% (inactive); to `NC1=NN(c2cccc(C(=O)O)c2)C(=O)C1`, 3.9% (inactive).
With `CCS(=O)(=O)c1cc([N+](=O)[O-])c(Sc2ccccc2N)s1`, the inhibition was 20.8% (active).
For `COc1cc(C2CC(=O)c3cnc(NC(C)=O)nc3C2)cc(OC)c1OC` (stereo not drawn), the inhibition is -1.32% (inactive).
As for `COc1ccc(C)cc1NC(=O)CNCc1cccs1`, the inhibition was 9.78% (inactive).
On to `CCOc1ccc(N/C=C/C(=O)c2ccccc2)cc1`, for which the inhibition is 51% (active).
Consider `CC(NC(=O)COc1ccccc1)C(=O)NC1=NCCS1` (stereo not drawn), for which the inhibition was -0.56% (inactive).
For `O=C(Nc1ccccc1)c1ccc(NC(=O)c2cccs2)cc1`, the inhibition was 1.79% (inactive).
With `CCOC(=O)N1CCN(C(=O)COCc2cc(-c3ccc4c(c3)OCO4)on2)CC1`, the inhibition was -2.54% (inactive).
To `CC(C)Cc1nnc(NC(=O)CN2C(=O)NC3(CCCCC3)C2=O)s1` belongs -3.19% (inactive); to `O=c1oc2ccccc2cc1-c1cn(-c2ccccc2)c(=S)[nH]1`, 65.7% (active).
To `COC(=O)c1ccc(COc2ccc(C#N)cc2)o1` belongs -2.93% (inactive); to `COc1ccc(-c2onc3ccc(C(C)=O)cc23)cc1`, 3.03% (inactive); to `Cc1ccc(NS(=O)(=O)c2ccc(C)c(NC(=O)COc3ccc4ccccc4c3)c2)c(C)c1`, 3.5% (inactive).
Regarding `CCOc1ccc(S(=O)(=O)N2CCCC(C(=O)N3CCC(C(N)=O)CC3)C2)cc1Cl` (stereo not drawn), the inhibition is -3.03% (inactive).
In the case of `COC(=O)C1(C)CC1(c1ccccc1)c1ccccc1` (stereo not drawn), the inhibition is 1.72% (inactive).
As to `CN1CCN(S(=O)(=O)c2cccc(C(=O)O)c2)CC1`, the inhibition is -1.11% (inactive).
Turning to `C=CCc1cc(S(=O)(=O)c2ccc(O)c(CC=C)c2)ccc1O`, the inhibition was -0.52% (inactive).
In the case of `COc1ccc(NC(=S)N2N=CCC2c2ccccc2)cc1` (stereo not drawn), the inhibition is 16.8% (active).
To `COc1ccc(OCc2cc(C(=O)NCC3(C)COC3)no2)c(Cl)c1` belongs -3.93% (inactive); to `CN(Cc1ccccc1)C(=O)C1CCCN(c2ncnc3c2nc2n3CCCCC2)C1` (stereo not drawn), -4.53% (inactive).
Turning to `S=c1[nH]nc(/C=C/c2ccccc2)o1`, the inhibition is -3.77% (inactive).
To `COc1ccc(CNC(=O)/C(C#N)=C/c2cccc(OC)c2OC)cc1` belongs 31.1% (active); to `CCc1nc(N2CCN(C(C)=O)CC2)c2c3c(sc2n1)CCCC3`, 0.58% (inactive); to `Cc1ccc(-c2nnc(-c3ccc(NC(=O)c4cccs4)cc3)o2)cc1`, -1.94% (inactive).
As to `CC(=O)Oc1ccc(-c2nc3c(C)cccc3c(=O)o2)cc1`, the inhibition was -3.74% (inactive).
Under `CCCCCN(C(=O)CCC(=O)OCC(=O)NCc1ccc(OC)cc1)c1c(N)n(CCCC)c(=O)[nH]c1=O` stands -5.78% (inactive); under `O=C(Nc1cccnc1)c1noc2c1CCCCC2`, 39.9% (active).
For `COC(=O)[C@@H](Cc1ccccc1)NC(=O)NCCc1ccccc1`, the inhibition is 5.73% (inactive).
For the compound `Cc1cc(C)nc(/N=C2\NC(=O)CC(C(=O)O)N2c2ccc(Cl)cc2Cl)n1` (stereo not drawn), the inhibition is 3.62% (inactive).
With `CCOC(=O)C1=C(CCc2ccccc2)NC(=O)NC1c1ccc2ccccc2c1` (stereo not drawn), the inhibition was 2.66% (inactive).
Take `CC(=O)Oc1ccc2c(c1)C(=O)c1ccccc1C2=O`: the inhibition is 4.58% (inactive).
For `CCOc1ccc(-c2nnc(-c3ccco3)o2)cc1`, the inhibition was 30.8% (active).
Regarding `CC(=O)N1CCC(C(=O)OCc2ccc(Cl)cc2)(c2ccccc2)CC1`, the inhibition is -1.35% (inactive).
On to `Cc1ccnc(N2C(=O)c3ccccc3C2Nc2ccc3c(c2)OCCO3)c1` (stereo not drawn), for which the inhibition is 1.87% (inactive).
Turning to `Cc1cc(C)cc(NC(=O)NC2CCCCCCC2)c1`, the inhibition was -3.82% (inactive).
Take `CCOc1ccc(NC(=O)[C@H](C)NC(=O)C2CC(=O)N(c3ccc(OC)cc3)C2)cc1` (stereo partly drawn): the inhibition was 2.77% (inactive).
To `O=c1oc(/C=C/c2ccccc2)nc2ccccc12` belongs 21% (active).
Regarding `Cc1nc([N+](=O)[O-])cn1CC(=O)Nc1ccc(Cl)cc1`, the inhibition is -5.8% (inactive).
As to `CCOC(=O)CSc1nc2ccc(C)cc2[nH]1`, the inhibition was 1.44% (inactive).
`COc1cc(CNC2CCCCC2)c(Br)cc1OC1CCCC1`: the inhibition is 35.2% (active).
To `COc1ccc2cc(S(=O)(=O)Nc3ccccn3)ccc2c1` belongs -2.45% (inactive); to `CC(C)c1ccc(C(=O)OC2CCOC2=O)cc1` (stereo not drawn), 3.27% (inactive); to `COc1cc(NC(=O)CSc2ccc(-c3cccnc3)nn2)cc(OC)c1`, -0.99% (inactive).
Under `COc1ccc(C(=O)NC2CCN(C(=S)Nc3ccccc3)CC2)cc1` stands 3.9% (inactive); under `Cc1ccc(-c2cn3cc([N+](=O)[O-])ccc3n2)cc1`, 26.2% (active); under `COc1ccccc1-c1cnn2c(N3CCOCC3)cc(C)nc12`, 3.53% (inactive).
Under `CCOc1ccc(-n2c(SCC(N)=O)nnc2-c2ccco2)cc1` stands 7.02% (inactive).
In the case of `C/C(=N\NC(=S)NC1CCCCC1)c1ccc(C)o1`, the inhibition is 19.9% (active).
As to `O=c1c([N+](=O)[O-])cc(C(F)(F)F)cn1Cc1cccc(Cl)c1`, the inhibition is 0.02% (inactive).
Under `O=C(CSC(=S)N1CCOCC1)c1ccccc1` stands 34.1% (active); under `CCCOc1ccccc1C(=O)NCCCC(=O)O`, 1.45% (inactive).
Under `COc1ccc(Cl)cc1-n1c(=S)sc2c(=O)n(-c3ccc(F)cc3)c(SCC(=O)O)nc21` stands -4.32% (inactive); under `COc1ccc(C(=O)n2nc(C)c(Br)c2C)cc1OC`, 4.92% (inactive).
